Screening data: PubChem BioAssay, several laboratories
Hits are enriched below; roughly 2.9% of the tested compounds scored in any of these assays.
MEKK2wt PB1 HTS: raises or lowers MEK5 binding to wildtype human MEKK2 PB1 domain | bead flow cytometry, Alexa488-MEK5 binding to MEKK2 WT; actives lie on both sides | binding response (% of control), % at 10 µM | 290,000 compounds, 1.1% hits; in the data active means binding response below about 67% or above about 130%
dFosB act-1: activators of mouse delta FosB homodimer; activation, % at 25 µM; purified delta FosB, TAMRA-CDK5 oligo fluorescence polarization; percent of positive-control signal above neutral wells; 340,000 compounds, 0.99% hits; P13346;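 active means mean activation above about 17%, with every replicate also reaching it, limit read from the data, passing the limit was not always enough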
Target sequence (P13346 whole entry, looked up): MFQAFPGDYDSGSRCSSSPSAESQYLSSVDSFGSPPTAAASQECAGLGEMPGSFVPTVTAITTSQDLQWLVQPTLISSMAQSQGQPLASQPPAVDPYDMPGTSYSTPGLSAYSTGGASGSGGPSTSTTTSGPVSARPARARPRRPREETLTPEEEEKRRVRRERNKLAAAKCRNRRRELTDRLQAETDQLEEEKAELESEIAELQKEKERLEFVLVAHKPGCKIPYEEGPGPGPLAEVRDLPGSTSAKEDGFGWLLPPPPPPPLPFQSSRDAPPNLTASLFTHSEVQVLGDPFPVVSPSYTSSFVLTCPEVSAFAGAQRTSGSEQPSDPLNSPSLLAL
MEKK3 PB1 HTS: modulators (inhibitors or enhancers) of MEK5 binding to human MEKK3 PB1 domain. 290,000 compounds, 1.4% hits. AID 1529. binding response (% of control), % at 10 µM. bead-based flow cytometry, Alexa488-MEK5 binding to MEKK3; actives lie on both sides; 0 = blocked by unlabeled MEK5, 100 = vehicle. Q99759;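 active means binding response more than 3 SD above or below the average of its plate-row segment, actives on both sides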;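 further: Alexa488 bead fluorescence after subtracting the streptavidin-only scavenger bead signal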
MEKK2 mut-MEK5: signal of MEK5 binding to mutant human MEKK2 PB1 domain; bead flow cytometry, Alexa488-MEK5 binding to MEKK2 mutant; percent response, % at 10 µM; 290,000 compounds, 0.35% hits; AID 1530; in the data active means percent response above about 24%, passing the limit was not always enough
DNA FID counter: counter-screen for HCV NS3 helicase inhibitors: DNA intercalator displacement; DNA fluorescent intercalator displacement, fluorescence; inhibition, % at 7.9 µM; 290,000 compounds, 0.17% hits; in the data active means inhibition above about 37%;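 further: higher means more ethidium bromide displaced from hairpin DNA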
dFosB act-2: activators of mouse delta FosB homodimer DNA binding; shares compounds with dFosB act-1; purified delta FosB, TAMRA-CDK5 oligo fluorescence polarization; normalised: neutral wells 0, positive control 100; activation, % at 24.9 µM; 2,400 tested, under 10 active; AID 588690;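 active means highest replicate activation at or above 34% and every replicate reaching that threshold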;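 further: higher polarization means more probe DNA bound by delta FosB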
Hits are given with their value; 0 = inactive; - = no result shown.

SMILES	MEKK2wt PB1 HTS	dFosB act-1	MEKK3 PB1 HTS	MEKK2 mut-MEK5	DNA FID counter	dFosB act-2
COc1cc(OC)c(C2C(C#N)=C(C)NC(C)=C2C#N)c(C(=O)O)c1	0	0	0	0	0	-
CCCNc1c(NS(=O)(=O)c2ccc3c(c2)CCCC3)c(=O)oc2ccccc12	0	59.7	0	0	0	0
CCOc1ccc(CCNC(=O)Cn2c(-c3nonc3N)nc3ccccc32)cc1OCC	0	24	0	0	0	0
Cc1cc(=O)oc2cc(NC(=O)CCOc3ccccc3)ccc12	0	21	0	0	0	0
COc1ccc(NS(=O)(=O)c2cccc(C(=O)N/N=C/c3ccc4c(c3)OCCO4)c2)cc1	0	25	0	0	0	0
COc1ccc(S(=O)(=O)N(C)C[C@H]2Oc3c(NC(=O)Nc4ccc(C(F)(F)F)cc4)cccc3C(=O)N([C@H](C)CO)C[C@@H]2C)cc1	-	66	-	-	-	0
CCOc1ccc(C2OCCC(C)O2)cc1OC (configuration not stated)	-	0	-	-	-	-
CC(OC(=O)c1cc(-c2cccnc2)nc2ccccc12)C(=O)Nc1ccc2ccccc2c1 (configuration not stated)	0	43.6	0	0	0	0
COC(=O)[C@H](C(C)C)N(Cc1ccccc1)S(=O)(=O)CCN1CCCC1	-	0	-	-	-	-
C/C(=N\NC(=O)c1nnn(-c2nonc2N)c1C(C)C)c1ccc2ccccc2c1	0	41	0	0	0	0
Cc1cc(C)c(S(=O)(=O)N2CCOC2CNC(=O)C(=O)NCc2ccncc2)c(C)c1 (configuration not stated)	0	0	0	0	0	-
O=C(Nc1cc(S(=O)(=O)Nc2ccccc2Cl)ccc1O)c1cc2c(s1)CCCC2	0	32	0	0	0	0
CN1CC(C(=O)Nc2ccc(F)c(Cl)c2)CC1=O (configuration not stated)	0	0	0	0	0	-
COc1ccc(-c2c(C#N)c(N)nc(Sc3ccc(Cl)cc3)c2C#N)cc1	0	120.5	0	0	0	0
O=C(Nc1ccc(-c2nc3cccnc3s2)cc1)c1ccc(Br)o1	0	35.2	0	0	0	0
Nc1nonc1-n1nnc(C(=O)N/N=C/c2ccc(F)cc2)c1-c1cccs1	0	54.5	0	0	0	0
C#CCOCCOCCOCCNc1nc(N2CCN(C(=O)[C@H](CCC(=O)O)n3cc(C(N)Cc4ccc(O)cc4)nn3)CC2)nc(N2CCN(C(=O)[C@H](CCC(=O)O)n3cc(C(N)CC(C)C)nn3)CC2)n1 (some centres not stated)	0	-	0	0	0	-
CC(=O)Nc1sc(C)c(C)c1C(=O)OCC(=O)N(CCC#N)c1cc(C)cc(C)c1	-	0	-	-	-	-
COc1ccc(/C=C/C(=O)OCC(=O)Nc2c(C)cccc2C)cc1	0	25	0	0	0	0
O=C(/C=C/c1ccc(Cl)cc1Cl)c1nc2ccccc2[nH]1	0	39.8	0	0	0	0
COc1ccc(Cl)cc1NC(=O)Cn1nnc(C(=O)NCc2ccc3c(c2)OCO3)c1N	0	39	0	0	0	0
CC(=O)NNS(=O)(=O)c1scc(S(=O)(=O)c2ccc(Cl)cc2)c1C	0	0	0	0	0	-
N#Cc1ccc(C(=O)N2CCN(c3ncccn3)CC2)cc1	0	0	0	0	0	-
Cc1nc(NC(=O)CSc2nncs2)c(Cl)cc1Cl	0	0	0	0	0	-
CCC(C(=O)Nc1cccnc1)c1ccccc1 (configuration not stated)	0	0	0	0	0	-
SMILES	MEKK2wt PB1 HTS	dFosB act-1	MEKK3 PB1 HTS	MEKK2 mut-MEK5	DNA FID counter	dFosB act-2
O=C(O)COc1ccc(/C=C/c2nc3ccc([N+](=O)[O-])cc3s2)cc1	0	0	0	0	0	-
Cc1cc(C)c(OCC(=O)Nc2ccc(NC(=O)c3ccco3)cc2)c([N+](=O)[O-])c1	0	17.6	0	0	0	0
Oc1ccc(C[C@H]2CNC(=S)N2CC2CCCN2C[C@H](Cc2ccc(O)cc2)N2C[C@H](Cc3ccccc3)N(CCc3ccccc3)C2=S)cc1 (some centres not stated)	-	65.3	-	-	-	0
COC(=O)C1CSC(C(=O)OC)N1C(=O)Nc1ccc(Cl)cc1 (configuration not stated)	0	0	0	0	0	-
O=C(Cc1c(Cl)cccc1Cl)NCCc1ccc(Cl)cc1	0	20	0	0	0	0
COc1cc(CCN2C(=O)c3cccc4cccc(c34)C2=O)c(S(=O)(=O)NCCCO)cc1OC	0	19.6	0	0	0	0
Cc1ccc(NC(=O)CSc2nncn2-c2ccccn2)cc1Cl	0	25.6	0	0	0	0
C/C(=N\NC(=O)c1ccc(OC2OCCOC2Oc2ccc(C(=O)N/N=C(\C)c3ccncc3)cc2)cc1)c1ccncc1 (configuration not stated)	0	96.7	0	0	0	0
Cc1sc2ncnc(SCC(=O)c3ccc(O)cc3O)c2c1C	0	40.3	0	0	0	0
CCOC(=O)C1=C(C)N(C[C@@H]2CC[C@@H](Cc3ccc(-c4ccccc4)cc3)O2)C(=O)NC1c1ccc(SCc2ccco2)c([N+](=O)[O-])c1 (some centres not stated)	-	0	-	-	-	-
N#C/C(=C(/O)COC(=O)c1ccc2c(c1)OCCO2)c1nc2ccccc2[nH]1	0	39	0	0	0	0
Cc1ccc(OCC(=O)N/N=C\c2ccc(C)o2)c([N+](=O)[O-])c1	0	0	0	0	0	-
COc1ccc(C(=O)NN(C)c2nc(-c3ccccc3)nnc2C(F)(F)F)cc1	-	68	-	-	0	0
Cc1cc(OCC(O)CN2CCN(c3ccccn3)CC2)cc(C)c1Cl (configuration not stated)	0	0	0	0	0	-
Nc1nc(SCC(=O)NCc2ccc(F)cc2)[nH]c(=O)c1NC(=O)c1ccc(Cl)cc1	0	33	0	0	0	0
CC(=O)Nc1cccc(NC(=O)CSc2ccc(C(F)(F)F)cc2[N+](=O)[O-])c1	0	0	0	0	0	-
Cc1nn(C)c(C)c1S(=O)(=O)N(CC(=O)NCCCOC(C)C)c1ccc(C(C)C)cc1	0	0	0	0	0	-
NC(=O)c1ccc(NC(=O)COC(=O)/C=C/c2ccc3c(c2)OCO3)cc1	0	24	0	0	0	0
N=c1oc2cc(O)ccc2cc1C(=O)Nc1ccc(Cl)cc1	0	27	0	0	0	0
COc1cc(/C=N/NC(=O)c2ccncc2)ccc1OCCN1CCCCC1	0	0	0	0	0	-
COc1ccc(/C(C)=N/NC(=O)c2nnn(-c3nonc3N)c2-c2ccccc2)cc1	0	30	0	0	0	0
O=C(N/N=C/c1ccc2c(c1)OCO2)c1ccc(NC(=O)c2ccc(F)cc2)cc1	0	103	0	0	0	0
Fc1ccc2[nH]c3c(N4CCc5ccccc5C4)ncnc3c2c1	0	-	0	0	0	-
O=C(COc1ccc2c(c1)OCO2)Nc1ccc2c(c1)oc1ccccc12	0	81	0	0	0	0
O=C(Nc1cccnc1)c1cc(-c2ccc(Cl)cc2Cl)on1	0	62.0	0	0	0	0
CC(C)NC(=S)N1CCCN(c2ncccc2[N+](=O)[O-])CC1	0	0	0	0	0	-
C=CCn1c(SCC(=O)NCc2ccc3c(c2)OCO3)nc2scc(-c3ccc(F)cc3)c2c1=O	0	45.4	0	0	0	0
